AC50 and outcome data for ten compounds are collected here from PubChem BioAssay (EPA / NIEHS).

Records with an inconclusive call do not appear. Active and inactive are the calls of the source. The calls were made as follows: active = hit-call score of the fitted dose curve at least 0.9, where 1 is the maximum; inconclusive = response in the unintended direction; inactive = score below 0.9.

The AC50 is the midpoint of the concentration-response curve, whichever way the signal moves.

Test system in one experiment: not listed separately
The experiment can be described thus: STM_H9_NormalizedViability: Cytotoxicity Assessment at 120 hours in the Stemina devTOX quickPredict H9 human embryonic stem cell (hESC)-based Assay (AID 2283784). The method, boiled down: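 Viability of the cell layer was taken from live-cell protease cleavage of a fluorogenic substrate after compound exposure of undifferentiated H9 stem cells, with replenishment each 24h. Fluorescence was normalized to vehicle (0.1% DMSO).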
Turning to `CCN=C1C=CC(=C(c2ccc(N(CC)CC)cc2)c2ccc(N(CC)CC)cc2)c2ccccc21`, the half-maximal activity concentration (AC50) is 165 nM (active).
Regarding `CCN=c1cc2oc3cc(NCC)c(C)cc3c(-c3ccccc3C(=O)OCC)c-2cc1C`, the AC50 was 116 nM (active).
As to `CCCCC(CC)COC(=O)c1ccc(N(C)C)cc1` (configuration not stated), the result was inactive.

For a further experiment, the target named is AR (gene 367) (UniProt P10275). The experiment can be described thus: ACEA_AR_antagonist_80hr: ACEA Biosciences xCELLigence Real-Time Cell Analysis on Androgen Receptor Antagonism for Proliferation (AID 2283787).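 Also: 22Rv1 human prostate cancer cells with growth followed by electrical impedance; hits lower the impedance growth signal relative to DMSO.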 The method, boiled down: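 Measures real-time proliferation of 22Rv1 prostate cancer cells by electrode impedance at 80 hours after dosing. Test articles ran at eight concentrations (1:4 steps, top 100 uM final) in biological duplicate.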
Chain of AR (gene 367) (P10275 whole entry, looked up): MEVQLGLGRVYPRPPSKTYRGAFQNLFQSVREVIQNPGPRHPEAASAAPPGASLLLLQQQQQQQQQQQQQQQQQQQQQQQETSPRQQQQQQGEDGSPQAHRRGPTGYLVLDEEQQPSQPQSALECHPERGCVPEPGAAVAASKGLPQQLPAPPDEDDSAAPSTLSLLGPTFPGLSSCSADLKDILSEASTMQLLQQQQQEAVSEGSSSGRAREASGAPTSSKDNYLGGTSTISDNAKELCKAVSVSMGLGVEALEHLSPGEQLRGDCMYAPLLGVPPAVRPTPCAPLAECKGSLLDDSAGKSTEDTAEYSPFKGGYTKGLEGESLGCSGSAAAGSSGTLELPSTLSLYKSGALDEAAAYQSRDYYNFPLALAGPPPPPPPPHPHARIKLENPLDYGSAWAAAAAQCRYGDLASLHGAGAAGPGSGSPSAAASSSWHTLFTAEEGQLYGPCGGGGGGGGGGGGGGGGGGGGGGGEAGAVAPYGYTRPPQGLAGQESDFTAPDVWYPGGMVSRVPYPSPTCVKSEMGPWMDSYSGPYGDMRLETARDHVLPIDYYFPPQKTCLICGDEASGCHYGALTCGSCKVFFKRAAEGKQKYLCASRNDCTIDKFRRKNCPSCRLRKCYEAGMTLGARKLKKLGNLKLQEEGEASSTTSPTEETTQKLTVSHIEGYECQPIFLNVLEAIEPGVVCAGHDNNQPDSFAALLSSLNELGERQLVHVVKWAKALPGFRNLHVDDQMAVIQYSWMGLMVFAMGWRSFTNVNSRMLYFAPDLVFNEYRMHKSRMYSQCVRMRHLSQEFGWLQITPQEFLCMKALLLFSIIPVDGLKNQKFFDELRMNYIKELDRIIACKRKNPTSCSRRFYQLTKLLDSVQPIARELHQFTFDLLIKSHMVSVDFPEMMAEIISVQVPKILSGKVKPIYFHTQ
Turning to `CCCCCCCCCc1ccc(OCCO)cc1`, the AC50 was 16600 nM (active).
With `CCCCCCCCCCCCC[N+](C)(C)Cc1ccccc1`, the AC50 was 4670 nM (active).
As for `C[C@]12CC[C@H]3C(=CCc4cc(O)ccc43)[C@@H]1CCC2=O`, the AC50 was 687 nM (active).
For `CCCCCCCCCCCCCC[P+](CCCC)(CCCC)CCCC`, the half-maximal activity concentration (AC50) is 43.6 nM (active).
As for `O=C1C=CC(=O)N1c1ccccc1`, the result was inactive.
Turning to `CCN=C1C=CC(=C(c2ccc(N(CC)CC)cc2)c2ccc(N(CC)CC)cc2)c2ccccc21`, the AC50 was 131 nM (active).
In the case of `CCN=c1cc2oc3cc(NCC)c(C)cc3c(-c3ccccc3C(=O)OCC)c-2cc1C`, the AC50 was 43.6 nM (active).
Regarding `F[Si-2](F)(F)(F)(F)F`, the compound was called inactive.
Regarding `CCCCCCCC/C=C\CCCCCCCC(=O)OCC(O)CO` (configuration not stated), the call was inactive.
